Results from the supplement of paper PMC10849652.
About 7,900 targets were measured; listed, in parts, are those with a hit and a random draw of the rest. About 0.6% of all pairs of compound and target were hits.

How the values were obtained:
Assay in all cases: log2 fold change, soluble protein after heating vs DMSO (PISA); higher = thermal stabilisation; K562 cells, 10 uM, 30 min; active = over 0.2 and 3.5 SD of the protein, either way, in both replicates (recomputed)
[1] = molecular target: ZER1 (UniProt Q7Z7L7)
In short: (§1)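 Soluble protein was defined as the supernatant after 21,000xg for 90 min. It came from K562 cells at 2×10^6 cells/mL given 10 μM compound for 30 min, heated in aliquots for 3 min across 48°C-58°C, pooled, and extracted in PBS with 0.5% NP-40 at 4°C, and was quantified by TMTpro 16plex LC-MS/MS with equalised channel sums. Thermal stability against control samples, from duplicates, is reported as log2 fold change.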

[2] = molecular target: ZFAND5 (UniProt O76080)
In short: as §1

[3] = molecular target: ZFAND6 (UniProt Q6FIF0)
In short: as §1

[4] = molecular target: ZFP91 (UniProt Q96JP5)
In short: as §1

[5] = molecular target: ZFPL1 (UniProt O95159)
In short: as §1

[6] = molecular target: ZMAT2 (UniProt Q96NC0)
In short: as §1

[7] = molecular target: ZMYM1 (UniProt Q5SVZ6)
In short: as §1

[8] = molecular target: ZMYM3 (UniProt Q14202)
In short: as §1

[9] = molecular target: ZNF143 (UniProt P52747)
In short: as §1

[10] = molecular target: ZEB2 (UniProt O60315)
In short: as §1

Measured: log2 fold change

Chain of ZFAND6 (Q6FIF0 whole entry, looked up): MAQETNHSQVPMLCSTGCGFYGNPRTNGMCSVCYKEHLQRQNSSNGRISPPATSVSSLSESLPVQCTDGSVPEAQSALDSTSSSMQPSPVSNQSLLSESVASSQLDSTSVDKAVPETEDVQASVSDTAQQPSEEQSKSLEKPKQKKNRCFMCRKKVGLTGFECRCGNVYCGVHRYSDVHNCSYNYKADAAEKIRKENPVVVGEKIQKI
Chain of ZER1 (Q7Z7L7 whole entry, looked up): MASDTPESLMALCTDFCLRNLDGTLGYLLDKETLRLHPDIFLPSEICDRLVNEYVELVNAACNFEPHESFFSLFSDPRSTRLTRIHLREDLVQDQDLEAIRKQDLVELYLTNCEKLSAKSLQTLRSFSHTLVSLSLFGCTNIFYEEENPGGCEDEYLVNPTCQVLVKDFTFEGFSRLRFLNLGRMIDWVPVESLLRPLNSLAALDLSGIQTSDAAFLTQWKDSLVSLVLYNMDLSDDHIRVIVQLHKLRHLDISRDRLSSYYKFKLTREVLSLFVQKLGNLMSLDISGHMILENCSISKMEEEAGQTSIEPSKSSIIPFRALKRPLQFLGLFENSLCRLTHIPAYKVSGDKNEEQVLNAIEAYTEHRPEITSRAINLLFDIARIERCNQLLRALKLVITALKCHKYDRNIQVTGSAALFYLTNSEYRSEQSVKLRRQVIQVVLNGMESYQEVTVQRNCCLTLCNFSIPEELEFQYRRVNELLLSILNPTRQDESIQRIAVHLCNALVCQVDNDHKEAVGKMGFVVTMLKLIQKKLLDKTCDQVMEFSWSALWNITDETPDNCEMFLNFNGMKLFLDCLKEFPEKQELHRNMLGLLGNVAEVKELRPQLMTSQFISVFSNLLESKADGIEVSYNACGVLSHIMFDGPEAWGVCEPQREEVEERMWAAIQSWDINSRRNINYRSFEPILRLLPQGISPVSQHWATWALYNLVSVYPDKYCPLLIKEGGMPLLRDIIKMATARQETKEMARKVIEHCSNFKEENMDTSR
Chain of ZMYM3 (Q14202 whole entry, looked up): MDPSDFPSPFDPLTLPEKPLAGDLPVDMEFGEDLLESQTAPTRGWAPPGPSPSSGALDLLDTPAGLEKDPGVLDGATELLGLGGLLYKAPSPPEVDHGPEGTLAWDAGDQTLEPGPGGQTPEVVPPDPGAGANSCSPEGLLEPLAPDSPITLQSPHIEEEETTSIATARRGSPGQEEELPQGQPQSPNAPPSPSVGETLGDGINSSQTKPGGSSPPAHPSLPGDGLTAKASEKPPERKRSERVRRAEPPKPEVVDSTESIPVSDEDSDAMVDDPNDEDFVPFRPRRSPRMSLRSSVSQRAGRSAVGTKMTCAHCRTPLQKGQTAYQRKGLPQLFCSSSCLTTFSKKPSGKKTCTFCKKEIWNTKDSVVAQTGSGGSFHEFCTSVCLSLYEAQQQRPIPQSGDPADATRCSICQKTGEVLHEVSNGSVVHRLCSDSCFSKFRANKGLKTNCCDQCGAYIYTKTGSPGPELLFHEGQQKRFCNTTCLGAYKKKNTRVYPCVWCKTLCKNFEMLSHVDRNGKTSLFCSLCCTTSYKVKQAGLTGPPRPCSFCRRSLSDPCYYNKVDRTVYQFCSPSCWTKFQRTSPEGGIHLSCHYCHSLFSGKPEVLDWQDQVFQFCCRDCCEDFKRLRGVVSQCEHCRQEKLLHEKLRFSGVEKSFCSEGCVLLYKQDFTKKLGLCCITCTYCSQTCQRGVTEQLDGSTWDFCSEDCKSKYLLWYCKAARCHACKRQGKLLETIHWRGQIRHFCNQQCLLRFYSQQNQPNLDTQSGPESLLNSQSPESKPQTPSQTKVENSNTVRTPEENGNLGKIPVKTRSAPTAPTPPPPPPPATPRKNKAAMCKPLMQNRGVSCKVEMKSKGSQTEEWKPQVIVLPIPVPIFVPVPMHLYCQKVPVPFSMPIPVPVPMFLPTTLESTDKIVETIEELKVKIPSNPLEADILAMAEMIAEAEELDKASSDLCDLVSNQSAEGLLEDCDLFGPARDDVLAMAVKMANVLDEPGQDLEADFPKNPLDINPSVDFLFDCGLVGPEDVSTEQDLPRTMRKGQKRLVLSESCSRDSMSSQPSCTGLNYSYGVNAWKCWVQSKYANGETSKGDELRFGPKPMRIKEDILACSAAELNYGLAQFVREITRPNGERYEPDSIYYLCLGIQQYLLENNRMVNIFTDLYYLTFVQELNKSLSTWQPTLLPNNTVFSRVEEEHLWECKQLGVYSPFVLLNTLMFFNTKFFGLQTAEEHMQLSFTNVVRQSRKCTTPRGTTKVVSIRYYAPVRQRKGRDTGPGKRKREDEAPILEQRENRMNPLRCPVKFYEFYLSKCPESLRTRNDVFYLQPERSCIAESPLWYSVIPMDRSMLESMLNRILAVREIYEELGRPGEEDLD
Chain of ZFPL1 (O95159 whole entry, looked up): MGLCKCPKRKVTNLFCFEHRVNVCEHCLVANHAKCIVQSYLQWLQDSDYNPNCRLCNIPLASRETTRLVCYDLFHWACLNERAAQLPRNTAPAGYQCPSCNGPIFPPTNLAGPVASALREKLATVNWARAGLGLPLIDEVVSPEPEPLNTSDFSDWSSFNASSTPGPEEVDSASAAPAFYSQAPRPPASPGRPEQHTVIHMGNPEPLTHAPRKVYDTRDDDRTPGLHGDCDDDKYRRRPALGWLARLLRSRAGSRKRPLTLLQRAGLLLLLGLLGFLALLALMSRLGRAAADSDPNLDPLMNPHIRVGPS
Chain of ZFP91 (Q96JP5 whole entry, looked up): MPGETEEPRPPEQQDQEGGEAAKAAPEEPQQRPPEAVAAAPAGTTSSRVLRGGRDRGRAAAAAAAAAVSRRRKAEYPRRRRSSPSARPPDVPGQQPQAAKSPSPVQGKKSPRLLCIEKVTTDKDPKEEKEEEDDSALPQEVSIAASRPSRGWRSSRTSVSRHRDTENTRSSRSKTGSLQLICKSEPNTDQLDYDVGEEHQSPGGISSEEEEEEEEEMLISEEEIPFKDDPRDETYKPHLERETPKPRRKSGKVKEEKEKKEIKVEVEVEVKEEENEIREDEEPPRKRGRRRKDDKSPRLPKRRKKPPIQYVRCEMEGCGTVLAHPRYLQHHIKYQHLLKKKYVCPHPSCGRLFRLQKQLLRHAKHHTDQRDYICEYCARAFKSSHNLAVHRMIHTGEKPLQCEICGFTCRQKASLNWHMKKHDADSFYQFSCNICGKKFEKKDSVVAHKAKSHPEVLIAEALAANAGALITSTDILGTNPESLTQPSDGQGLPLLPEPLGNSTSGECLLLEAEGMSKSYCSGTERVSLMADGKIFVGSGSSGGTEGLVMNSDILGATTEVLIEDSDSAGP
Chain of ZMYM1 (Q5SVZ6 whole entry, looked up): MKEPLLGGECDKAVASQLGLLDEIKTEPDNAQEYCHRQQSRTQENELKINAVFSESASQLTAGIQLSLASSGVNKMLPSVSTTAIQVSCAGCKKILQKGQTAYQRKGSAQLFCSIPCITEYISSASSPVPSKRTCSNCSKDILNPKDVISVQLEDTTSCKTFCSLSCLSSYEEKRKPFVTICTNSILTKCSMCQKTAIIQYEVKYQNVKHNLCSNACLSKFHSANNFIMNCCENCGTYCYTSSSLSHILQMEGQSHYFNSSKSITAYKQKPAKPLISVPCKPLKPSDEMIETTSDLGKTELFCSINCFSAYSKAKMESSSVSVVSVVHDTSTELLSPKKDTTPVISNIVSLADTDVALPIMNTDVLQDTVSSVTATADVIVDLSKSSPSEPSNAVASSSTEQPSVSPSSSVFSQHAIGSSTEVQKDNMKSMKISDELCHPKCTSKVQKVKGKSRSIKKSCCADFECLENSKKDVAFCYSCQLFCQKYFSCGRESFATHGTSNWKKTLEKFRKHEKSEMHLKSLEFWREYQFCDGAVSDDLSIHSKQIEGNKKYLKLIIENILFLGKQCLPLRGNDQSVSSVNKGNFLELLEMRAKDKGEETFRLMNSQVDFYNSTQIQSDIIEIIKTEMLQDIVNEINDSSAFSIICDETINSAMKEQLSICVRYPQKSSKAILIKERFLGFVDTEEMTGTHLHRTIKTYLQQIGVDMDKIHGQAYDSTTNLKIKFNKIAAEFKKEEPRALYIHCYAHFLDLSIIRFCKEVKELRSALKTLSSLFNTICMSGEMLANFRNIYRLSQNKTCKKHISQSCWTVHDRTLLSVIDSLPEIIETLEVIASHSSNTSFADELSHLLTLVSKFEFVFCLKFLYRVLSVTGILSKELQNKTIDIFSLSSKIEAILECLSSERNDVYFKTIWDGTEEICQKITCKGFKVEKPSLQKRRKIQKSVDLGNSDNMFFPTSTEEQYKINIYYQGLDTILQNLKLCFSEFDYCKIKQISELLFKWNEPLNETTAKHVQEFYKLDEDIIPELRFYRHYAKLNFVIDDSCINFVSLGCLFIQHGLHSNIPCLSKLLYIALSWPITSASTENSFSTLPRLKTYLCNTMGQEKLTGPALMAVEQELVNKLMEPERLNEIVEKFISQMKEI
Chain of ZNF143 (P52747 whole entry, looked up): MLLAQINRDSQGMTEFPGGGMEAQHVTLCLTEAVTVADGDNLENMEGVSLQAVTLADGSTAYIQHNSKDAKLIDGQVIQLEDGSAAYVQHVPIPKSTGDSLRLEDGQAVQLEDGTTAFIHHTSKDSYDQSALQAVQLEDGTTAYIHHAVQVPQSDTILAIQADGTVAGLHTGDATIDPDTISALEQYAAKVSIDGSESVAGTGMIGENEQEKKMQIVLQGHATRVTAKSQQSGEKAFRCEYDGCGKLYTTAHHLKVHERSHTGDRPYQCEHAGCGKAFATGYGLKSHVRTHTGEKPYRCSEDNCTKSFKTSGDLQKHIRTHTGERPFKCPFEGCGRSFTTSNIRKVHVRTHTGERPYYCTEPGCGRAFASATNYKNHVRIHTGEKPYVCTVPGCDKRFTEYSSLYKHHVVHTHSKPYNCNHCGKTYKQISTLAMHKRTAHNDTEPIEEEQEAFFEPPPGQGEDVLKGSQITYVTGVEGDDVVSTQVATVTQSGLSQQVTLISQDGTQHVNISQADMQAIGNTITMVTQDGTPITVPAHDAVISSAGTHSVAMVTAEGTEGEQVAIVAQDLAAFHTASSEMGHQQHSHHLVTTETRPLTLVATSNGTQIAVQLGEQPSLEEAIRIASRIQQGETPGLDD

O=C(CCCCCCC(=O)Nc1ccccc1)NO [vorinostat]
inactive: [1] 0.055 | [2] -0.047 | [3] 0.04 | [4] 0.013 | [5] -0.053 | [6] -0.019 | [7] -0.02 | [8] 0.073 | [9] 0.037

C/C(=N\NC(=O)c1cccc(S(=O)(=O)N2CCOCC2)c1)c1cc(Cl)ccc1O
inactive: [1] 0.019 | [2] -0.018 | [3] -0.075 | [4] -0.069 | [5] 0.099 | [6] 0.001 | [7] -0.174 | [8] -0.004 | [9] 0.127

O=C(CCCCCCNC(=O)c1cnc(N(c2ccccc2)c2ccccc2Cl)nc1)NO [citarinostat]
inactive: [1] 0.192 | [2] 0 | [3] -0.081 | [4] -0.053 | [5] 0.046 | [6] 0.085 | [7] -0.07 | [8] -0.033 | [9] 0.033

CC(C)c1cnn2c(NCc3ccccc3)cc(NCCCCCCN)nc12
inactive: [10] -0.187 | [1] -0.072 | [2] 0.072 | [3] 0.075 | [4] 0.007 | [5] 0.146 | [6] 0.138 | [7] 0.09 | [8] 0.04 | [9] -0.158

CC(=O)c1cnc2ccc(-c3cc(Cl)c(O)c(Cl)c3)nc2c1N[C@H]1CC[C@H](CN(C)C)CC1
inactive: [1] 0.009 | [2] -0.025 | [3] 0.041 | [4] 0.018 | [5] 0.023 | [6] -0.001 | [7] 0.055 | [8] -0.004 | [9] -0.044

COc1cc(C(=O)O)ccc1NC(=O)[C@@H]1N[C@@H](CC(C)(C)C)[C@](C#N)(c2ccc(Cl)cc2F)[C@H]1c1cccc(Cl)c1F [idasanutlin]
inactive: [1] -0.188 | [2] 0.079 | [3] -0.096 | [4] 0.029 | [5] -0.026 | [6] 0.061 | [7] 0.085 | [8] 0 | [9] 0.07

C[C@@H](N)c1ccc(C(=O)Nc2ccnc3[nH]ccc23)cc1
inactive: [1] -0.055 | [2] -0.021 | [3] 0.031 | [4] 0.154 | [5] -0.006 | [6] -0.012 | [7] 0.016 | [8] 0.045 | [9] -0.118

CO[C@H]1C[C@@H]2CC[C@@H](C)[C@@](O)(O2)C(=O)C(=O)N2CCCC[C@H]2C(=O)O[C@H]([C@H](C)C[C@@H]2CC[C@H](n3cnnn3)[C@H](OC)C2)CC(=O)[C@H](C)/C=C(\C)[C@@H](O)[C@@H](OC)C(=O)[C@H](C)C[C@H](C)/C=C/C=C/C=C/1C [zotarolimus]
inactive: [1] -0.035 | [2] -0.012 | [3] -0.045 | [4] -0.028 | [5] 0.006 | [6] -0.034 | [7] -0.05 | [8] 0.093 | [9] 0.067

Nc1ccccc1NC(=O)c1ccc(CNC(=O)OCc2cccnc2)cc1 [entinostat]
inactive: [10] -0.03 | [1] 0.049 | [2] -0.031 | [3] -0.007 | [4] -0.054 | [5] -0.03 | [6] 0.081 | [7] -0.012 | [8] -0.073 | [9] -0.012

C[C@@H]1COCCN1c1cc(C2(S(C)(=O)=O)CC2)nc(-c2cccc3[nH]ccc23)n1
inactive: [10] 0.001 | [1] 0.107 | [2] 0.041 | [3] 0.127 | [4] -0.124 | [5] -0.056 | [6] -0.022 | [7] 0.029 | [8] -0.058 | [9] -0.018

c1cn2cc(-c3ccc4cn[nH]c4c3)nc(Nc3ccc(N4CCOCC4)cc3)c2n1 [entospletinib]
inactive: [1] 0.036 | [2] 0.128 | [3] 0.019 | [4] 0.011 | [5] 0.034 | [6] -0.116 | [7] 0.174 | [8] -0.043 | [9] 0.015

CS(=O)(=O)N1CCN(Cc2cc3nc(-c4cccc5[nH]ncc45)nc(N4CCOCC4)c3s2)CC1 [pictilisib]
inactive: [1] 0.085 | [2] 0.007 | [3] 0.063 | [4] -0.07 | [5] 0.173 | [6] 0.01 | [7] -0.018 | [8] -0.022 | [9] -0.06

O=C1NC(=NCc2cccs2)S/C1=C\c1ccc2ncccc2c1
inactive: [1] -0.016 | [2] -0.015 | [3] 0.077 | [4] -0.007 | [5] 0.01 | [6] -0.063 | [7] 0.113 | [8] 0 | [9] -0.028

CN1CC[C@H](c2c(O)cc(O)c3c(=O)cc(-c4ccccc4Cl)oc23)[C@H](O)C1 [alvocidib]
inactive: [1] -0.131 | [2] 0.041 | [3] 0.028 | [4] 0.108 | [5] -0.038 | [6] 0.047 | [7] 0.016 | [8] 0.14 | [9] -0.125

NC(=O)c1cnc(N[C@@H]2CCCC[C@@H]2N)nc1Nc1cccc(-n2nccn2)c1
inactive: [1] -0.001 | [2] 0.084 | [3] 0.089 | [4] -0.001 | [5] 0.054 | [6] 0.079 | [7] -0.123 | [8] 0.11 | [9] -0.106

CC1=C(C(=O)Nc2cc3cn[nH]c3cc2F)C(c2ccc(C(F)(F)F)cc2)CC(=O)N1 (stereo not drawn)
inactive: [10] -0.076 | [1] -0.112 | [2] 0.058 | [3] -0.013 | [4] 0.058 | [5] 0.041 | [6] 0.026 | [7] 0.088 | [8] 0.062 | [9] 0.033

Cc1cn(-c2cc(NC(=O)c3ccc(C)c(Nc4nccc(-c5cccnc5)n4)c3)cc(C(F)(F)F)c2)cn1 [nilotinib]
inactive: [10] 0.025 | [1] 0.098 | [2] 0.098 | [3] 0.014 | [4] 0.023 | [5] -0.047 | [6] 0.012 | [7] -0.009 | [8] 0.041 | [9] -0.105

FC(F)(F)c1ccc(/C=C/c2nc(COc3ccc(CCCCn4ccnn4)cc3)co2)cc1 [mubritinib]
inactive: [10] -0.114 | [1] 0.044 | [2] 0.099 | [3] 0.017 | [4] -0.076 | [5] -0.007 | [6] 0.049 | [7] -0.081 | [8] -0.072 | [9] 0.094

Cc1nc(Nc2n[nH]c3c2CN(C(=O)N[C@H](CN(C)C)c2ccccc2)C3(C)C)c2sccc2n1
inactive: [10] -0.149 | [1] -0.141 | [2] 0.038 | [3] 0.028 | [4] -0.059 | [5] -0.034 | [6] 0.07 | [7] -0.063 | [8] -0.01 | [9] -0.047
